Hits are enriched below; roughly 2.5% of the tested compounds scored in any of these assays.
MEKK2mut PB1 HTS: signal of MEK5 binding to mutant human MEKK2 PB1 domain; bead flow cytometry, Alexa488-MEK5 binding to MEKK2 mutant; 0.35% of 290,000 active; AID 1530; percent response, % at 10 µM; in the data active = percent response above about 24%, passing the limit was not always enough
MEKK2wt PB1 HTS: raises or lowers MEK5 binding to wildtype human MEKK2 PB1 domain; Q9Y2U5; binding response (% of control), % at 10 µM; AID 1531; bead flow cytometry, Alexa488-MEK5 binding to MEKK2 WT; actives lie on both sides; 1.1% of 290,000 active; in the data active = binding response below about 67% or above about 130%
GRK2 aptamer HTS: human GRK2 inhibition via aptamer displacement | inhibition of aptamer binding, % at 10 µM | bead flow cytometry, FAM-aptamer displacement from GRK2 | AID 488847 | 0.59% of 330,000 active;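 active = inhibition of aptamer binding above 40%, roughly 3 SD of noise, on plates passing a quality check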;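 also: median bead fluorescence of bound FAM aptamer so fluorescent compounds give negative values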
Target sequence (P25098 whole entry, looked up): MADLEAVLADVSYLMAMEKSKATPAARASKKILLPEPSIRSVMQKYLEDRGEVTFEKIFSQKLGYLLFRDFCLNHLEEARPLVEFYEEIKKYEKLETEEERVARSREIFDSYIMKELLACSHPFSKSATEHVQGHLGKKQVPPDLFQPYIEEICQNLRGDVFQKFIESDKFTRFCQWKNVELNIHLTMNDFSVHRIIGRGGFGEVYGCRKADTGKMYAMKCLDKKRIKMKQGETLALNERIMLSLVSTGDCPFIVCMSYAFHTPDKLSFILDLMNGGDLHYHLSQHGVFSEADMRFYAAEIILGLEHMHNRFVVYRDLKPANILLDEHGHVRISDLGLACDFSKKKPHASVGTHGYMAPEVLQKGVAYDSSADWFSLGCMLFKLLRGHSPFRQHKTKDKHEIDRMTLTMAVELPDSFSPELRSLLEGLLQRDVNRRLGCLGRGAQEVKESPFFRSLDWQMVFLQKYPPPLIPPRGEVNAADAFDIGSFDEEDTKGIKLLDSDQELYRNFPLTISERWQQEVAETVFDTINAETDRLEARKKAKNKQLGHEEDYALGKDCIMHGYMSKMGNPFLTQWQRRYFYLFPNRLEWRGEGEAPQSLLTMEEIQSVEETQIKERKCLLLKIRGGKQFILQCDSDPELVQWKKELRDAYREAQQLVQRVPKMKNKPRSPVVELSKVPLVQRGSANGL
MEKK3 PB1 HTS: raises or lowers MEK5 binding to the human MEKK3 PB1 domain; Q99759; bead-based flow cytometry, Alexa488-MEK5 binding to MEKK3; actives lie on both sides; 0 = blocked by unlabeled MEK5, 100 = vehicle; binding response (% of control), % at 10 µM; 1.4% of 290,000 active;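 active = binding response more than 3 SD above or below the average of its plate-row segment, actives on both sides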;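 also: Alexa488 bead fluorescence after subtracting the streptavidin-only scavenger bead signal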
MEKK2wt confirm: raises or lowers MEK5 binding to wildtype human MEKK2, retest | shares compounds with MEKK3 PB1 HTS | bead flow cytometry, Alexa488-MEK5 binding to MEKK2 WT; actives lie on both sides | binding response (% of control), % at 10 µM | 2.4% of 5,900 active; in the data active = binding response below about 16% or above about 210%; inactive = in between
MEKK2mut-MEK5: signal of MEK5 binding to mutant human MEKK2, retest | percent response, % at 10 µM | shares compounds with MEKK3 PB1 HTS | AID 1893 | 2% of 5,900 active | bead flow cytometry, Alexa488-MEK5 binding to MEKK2 mutant; in the data active = percent response mostly above about 71%, no sharp cut-off; inactive = mostly below about 38%;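 also: higher means compound restores mutant binding toward wildtype level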
MEKK3-MEK5 inh: confirmation of inhibitors of MEK5 binding to human MEKK3; shares compounds with MEKK3 PB1 HTS; bead flow cytometry, Alexa488-MEK5 binding to MEKK3; stronger effect = lower value; binding response (% of control), % at 10 µM; 1.8% of 5,900 active; AID 1894;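 active = binding response below 72% of control, or above a set upper limit, though filed actives all read lower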;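 also: 100% = DMSO only wells and 0% = binding blocked by excess unlabeled MEK5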
* hit, by the source's call; / = no result shown; [ ] = another dose, or the depositor's remark.

SMILES | MEKK2mut PB1 HTS | MEKK2wt PB1 HTS | GRK2 aptamer HTS | MEKK3 PB1 HTS | MEKK2wt confirm | MEKK2mut-MEK5 | MEKK3-MEK5 inh
Cn1c(SCc2ccccc2)nnc1-c1ccc2nonc2c1 | -14.0 | 90.0 | 3.0 | 89.0 | / | / | /
Cc1cccc(N(C(=O)c2snc(C(N)=O)c2N)C(C)C(=O)NCC2CCCO2)c1 (stereo not drawn) | 25.0 | 119.0 | 0.0 | 130.0* | 74.0 | -16.0 | 70.0*
Cc1ccc(NC(=O)CC2SC(=NCC3CCCO3)NC2=O)cc1Cl (stereo not drawn) | -1.0 | 101.0 | 0.0 | 139.0* | 96.0 | -6.0 | 102.0
Cc1ccc(CN(CC(=O)NCCc2ccccc2)C(=O)c2csnn2)cc1 | 4.0 | 99.0 | 4.0 | 103.0 | / | / | /
O=[N+]([O-])c1ccc2sc(SCc3nc4ccccn4c3Br)nc2c1 | 0.0 | 104.0 | 0.0 | 138.0* | 102.0 | -2.0 | 102.0
Cc1nnc(SCC(=O)Nc2c(Cl)cccc2Cl)n(N)c1=O | / | / | 1.0 | / | / | / | /
COc1ccc(NC(=O)c2cc(S(=O)(=O)N3CCc4ccccc43)cn2C)c(OC)c1 | 3.0 | 103.0 | 2.0 | 102.0 | / | / | /
CCCCCCCCCCCCCCCCn1cc[n+](CC(C)=O)c1 | 89.0* | 220.0* | / | 109.0 | 203.0 | 68.0 | 108.0
CN(C)CC(C)(C)CNC(=S)NCc1ccc2c(c1)OCO2 | 3.0 | 104.0 | 1.0 | 128.0* | 99.0 | 3.0 | 106.0
Cc1nc2ccccc2c(=O)n1/N=C/c1ccccc1 | 3.0 | 101.0 | 0.0 | 99.0 | / | / | /
CCCCN(C(=O)c1ccco1)C1CCS(=O)(=O)C1 (stereo not drawn) | / | / | 3.0 | / | / | / | /
COc1ccc(CNC(=O)/C(C#N)=C2\N=C(NC(=O)c3cccs3)c3ccccc32)cc1 | 0.0 | 93.0 | 5.0 | 74.0*[inhibitor] | 100.0 | 3.0 | 108.0
Cc1ccc(OCC(O)CN2CCC(Cc3ccccc3)CC2)c(C)c1 (stereo not drawn) | 15.0 | 124.0 | 0.0 | 104.0 | / | / | /
O=C(O)c1cc(Cl)c(Cl)cc1C(=O)N1CCOCC1 | 1.0 | 100.0 | 0.0 | 98.0 | / | / | /
CC(=O)c1c(C)[nH]c(C(=O)OCC(=O)N2CCc3ccccc32)c1C | -41.0 | 1.0*[inhibitor] | 0.0 | 2.0*[inhibitor] | 106.0 | 2.0 | 101.0
Cc1ccc(-n2nnc3c(=O)n(Cc4ccccn4)cnc32)cc1C | 175.0* | 97.0 | 0.0 | 109.0 | 96.0 | 2.0 | 102.0
C[C@@H]1COC(=O)[C@@H](CC(=O)OC(C)(C)C)C/C=C\C[C@@H](CC(=O)N[C@H](CO)Cc2ccccc2)C(=O)N1 | / | / | 0.0 | / | / | / | /
CC(=O)Nc1ccc2c(c1)OCCO2 | 7.0 | 111.0 | 2.0 | 107.0 | / | / | /
S=C(Nc1ccc(Cl)cc1)NC1CC2CCC(C1)N2Cc1ccccc1 (stereo not drawn) | 41.0 | 156.0* | 0.0 | 110.0 | 142.0 | 28.0 | 110.0
CCCc1cc(=O)[nH]c(SCc2cc(C(=O)OC)c(C)o2)n1 | -16.0 | 3.0*[inhibitor] | 4.0 | 2.0*[inhibitor] | 99.0 | -2.0 | 101.0
COc1ccc(NC(=O)c2cccc(N3C(=O)C4C5C=CC(C6CC56)C4C3=O)c2)cc1 (stereo not drawn) | -1.0 | 99.0 | 4.0 | 101.0 | / | / | /
N=c1c2c(-c3ccccc3)c(-c3ccccc3)n(Cc3ccco3)c2ncn1CCCN1CCOCC1 | 6.0 | 149.0* | 0.0 | 116.0 | 127.0 | 10.0 | 95.0
O=C(O)c1cccnc1SC1CC(=O)N(c2ccccc2)C1=O (stereo not drawn) | 33.0 | 117.0 | 0.0 | 128.0* | 95.0 | -7.0 | 96.0
CCOC(=O)N1CCC(Nc2nc3ccccc3n3cnnc23)CC1 | -43.0 | 0.0*[inhibitor] | 0.0 | 0.0*[inhibitor] | 97.0 | -4.0 | 99.0
CC(=O)Nc1ccc2nc(-c3ccc(Br)o3)[nH]c2c1 | -3.0 | 63.0*[inhibitor] | 1.0 | 66.0*[inhibitor] | 104.0 | 9.0 | 104.0
SMILES | MEKK2mut PB1 HTS | MEKK2wt PB1 HTS | GRK2 aptamer HTS | MEKK3 PB1 HTS | MEKK2wt confirm | MEKK2mut-MEK5 | MEKK3-MEK5 inh
O=C(Nc1ccc(Cl)c(Cl)c1)N1N=CCC1c1ccccc1 (stereo not drawn) | 0.0 | 116.0 | / | 133.0* | 100.0 | 0.0 | 101.0
Cc1cc(NC(=O)/C=C/c2ccccc2Cl)n(-c2nc3ccccc3[nH]2)n1 | 1.0 | 117.0 | 1.0 | 150.0* | / | / | /
CCOC(=O)c1c(NC(=O)CN2CCOCC2)sc2c1CC(C)(C)OC2 | -20.0 | 4.0*[inhibitor] | 0.0 | 3.0*[inhibitor] | 106.0 | 3.0 | 101.0
CC(C(=O)Nc1cc([N+](=O)[O-])ccc1Cl)N1CCN(c2ccccc2O)CC1 (stereo not drawn) | 0.0 | 102.0 | 0.0 | 132.0* | 97.0 | 2.0 | 98.0
COc1cccc2c(=O)c(C/C=C(/C)Cl)c(C)[nH]c12 | -8.0 | 88.0 | 1.0 | 79.0*[inhibitor] | 104.0 | 5.0 | 102.0
CCc1ccc(OCC(=O)N/N=C/c2cc([N+](=O)[O-])ccc2N2CCCCCC2)cc1 | 0.0 | 104.0 | 0.0 | 136.0* | 106.0 | 9.0 | 103.0
CC1CCCCC12NC(=O)N(CC(=O)NCCc1ccc(S(N)(=O)=O)cc1)C2=O (stereo not drawn) | / | / | 1.0 | / | / | / | /
COc1cccc(NC(=O)CN(C)C(=O)c2c(C)nn(-c3ccccc3)c2Cl)c1 | / | / | 0.0 | / | / | / | /
CCOC(=O)c1ccccc1NC(=O)COC(=O)CN1C(=O)NC2(CCCC2)C1=O | 0.0 | 105.0 | 0.0 | 106.0 | / | / | /
CC(=O)Nc1ccc(Nc2cc(N3CCOCC3)c3nonc3c2[N+](=O)[O-])cc1 | -17.0 | 49.0 | 1.0 | 45.0*[inhibitor] | 101.0 | -1.0 | 103.0
Cn1cccc1CC(=O)NNC(=O)Nc1cccc(Cl)c1 | -1.0 | 105.0 | 0.0 | 129.0* | 106.0 | 5.0 | 104.0
Cc1cccc(OCc2nnc(SCC(=O)NCCc3ccccc3)o2)c1 | -35.0 | -7.0*[inhibitor] | 2.0 | 90.0 | 104.0 | -1.0 | 103.0
O=C(C[n+]1cc(-c2ccccc2)n2c1CCC2)Nc1nc(-c2ccccc2)cs1 | 28.0 | 166.0* | 0.0 | 102.0 | 128.0 | 16.0 | 101.0
CN1CCN(C(CNC(=O)C(=O)NC2CCCC2)c2ccc(F)cc2)CC1 (stereo not drawn) | / | / | 2.0 | / | / | / | /
CN(C)C=Nc1ccccc1C1C=NNC1=O (stereo not drawn) | -7.0 | 96.0 | 3.0 | 97.0 | / | / | /
CCCCCCn1ccc(=N)cc1 | -10.0 | 95.0 | 3.0 | 81.0 | / | / | /
COc1cc(OC)cc(-c2nc3ccccc3c(=O)n2OC(=O)c2ccc(C)c(C)c2)c1 | -2.0 | 97.0 | 0.0 | 101.0 | / | / | /
CC1CCN(Cc2ccc(NC(=O)C3CCN(c4nnc(-n5cccc5)s4)CC3)cc2)CC1 | 78.0* | 231.0* | 0.0 | 105.0 | 186.0 | 62.0 | 108.0
CC1C(=O)C(C)C(c2cccs2)NC1c1cccs1 (stereo not drawn) | 8.0 | 124.0 | 3.0 | 127.0* | 130.0 | 11.0 | 104.0
Cc1ccc(-c2csc(NC(=O)N3CCOCC3)n2)cc1 | -1.0 | 100.0 | 3.0 | 101.0 | / | / | /
COc1cc(OC)c(OC)cc1CN1CCN(S(=O)(=O)c2ccc(F)cc2)CC1 | 7.0 | 119.0 | 2.0 | 122.0* | 102.0 | 5.0 | 103.0
Cc1cc(C)cc(NC(=O)c2ccc(N3C(=O)C4CCCCC4C3=O)cc2)c1 (stereo not drawn) | 6.0 | 102.0 | 0.0 | 102.0 | / | / | /
